The record followed here is the supplement of paper PMC10338343.

± gives the standard deviation.

One assay relates to MILI (PIWIL2) piRISC loaded with L1MC piRNA (26 nt). The assay is described as follows: pre-steady-state target cleavage rate (min^-1); guide: L1MC piRNA 5'p-UAACUAAAUACUAUGCAAGCUGUAGG; MIWI and MILI are mouse PIWI proteins and EfPiwi is from a freshwater sponge; tags in brackets are library labels; higher = faster piRNA-guided slicing of the target. As to conditions: auxiliary factor: 500 nM mouse GTSF1. In a few lines:
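Cleave-'n-Seq: a transcribed, DNA-blocked target RNA library (0.1 nM) was mixed with 1 nM active affinity-purified piRISC carrying one synthetic guide, with or without 500 nM GTSF1 partner protein, in HEPES–potassium acetate buffer at 33 °C for 0–8 or 0–960 min. Uncleaved targets were sequenced and normalised to depth and to weakly complementary targets. Three trials were pooled, and k3 was capped at 0.0001 min^-1. The pre-steady-state cleavage rate came from a burst-and-steady-state fit.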
For UCCUGGAAGAGCUUGCAUAGUAUUUACUUA, the “pre-steady-state target cleavage rate” value worked out at 0.0737 ± 0.02.

Turning to UCCUGGAACACCUUGCAUAGUUUUUAGUUA, the “pre-steady-state target cleavage rate” value was found to be 0.0237 ± 0.0067.

For the sequence UCCUGGAACAGCUUGCUAAGUAUUUAGUAA, the “pre-steady-state target cleavage rate” value amounted to 0.0296 ± 0.01.

On to UCCUGGUACAGCUACGAUAGUAUUUAGUAA, for which the “pre-steady-state target cleavage rate” value worked out at 0.183 ± 0.034.

UCCUGGAUGACCUUGCAUAGUAAUUAGUUA: the “pre-steady-state target cleavage rate” value is 0.131 ± 0.027.

Consider UCCUGGAUGUGCUUCGUUAGUAUUUAGUUA, for which the “pre-steady-state target cleavage rate” value was 0.00476 ± 0.0034.

UCCUGGAACAGCUUGCAUAGAAUUUACAAA: the “pre-steady-state target cleavage rate” value came to 0.0177 ± 0.0082.

On to UCCUGGAACACCUUGCAUAGUAUUUACUUA, for which the “pre-steady-state target cleavage rate” value amounted to 0.0546 ± 0.018.

Turning to UCCUGGAACACGUUGCAUAGUAUUUUCAAA, the “pre-steady-state target cleavage rate” value was 0.0973 ± 0.026.

UCCUGGAUGUCCUUGCAUAGUAAAAAGUAA: the “pre-steady-state target cleavage rate” value came out at 0.00651 ± 0.0043.

With UCCUCCUACAGCUUGCAUAGUUAUUACAAA, the “pre-steady-state target cleavage rate” value turned out to be 0.0124 ± 0.0054.

Turning to UCCUCCUACAGCUUGCAUACAAUUUAGUUA, the “pre-steady-state target cleavage rate” value came to 0.00727 ± 0.0046.

As to UCCUCCUACAGGUUGCAUAGUAUUUAGAAA, the “pre-steady-state target cleavage rate” value was 0.12 ± 0.023.

For UCCUGGAUGUCGAAGCAUCGUAUUUAGUUA, the “pre-steady-state target cleavage rate” value amounted to 0.00755 ± 0.0031.

As to UCCUGGAUGUCCUAGGAUAGUAUUUAGUUA, the “pre-steady-state target cleavage rate” value is 0.0104 ± 0.0042.

Consider UCCUGGUACUCGUUGCAUAGUAUUUAGUAA, for which the “pre-steady-state target cleavage rate” value was determined as 0.0635 ± 0.029.

For the sequence UCCUCCUACAGCUUGCUAAGUAUUUACAAA, the “pre-steady-state target cleavage rate” value came out at 0.0519 ± 0.013.

Take UCCUGGAUGAGCUUGCAUAGUAUUCUAGUUA: the “pre-steady-state target cleavage rate” value was 0.165 ± 0.029.

As to UCCUGCUACAGCUUGCUAUGUAUUUAGAAA, the “pre-steady-state target cleavage rate” value came out at 0.0133 ± 0.0063.

As for UCCUGGAUGUCCUUGGCAUAGUAUUUAGUUA, the “pre-steady-state target cleavage rate” value was 0.566 ± 0.19.

For UCCUGCUACAGGAUGCAUAGUAUUUUCAAA, the “pre-steady-state target cleavage rate” value came to 0.0053 ± 0.0038.

Turning to UCCUCCUACAGCUUGCUUAGUAUUUACAAA, the “pre-steady-state target cleavage rate” value amounted to 0.0922 ± 0.021.

In the case of UCCUGGUACAGCUUGCAUAGAAUAUAGUUA, the “pre-steady-state target cleavage rate” value stood at 0.102 ± 0.028.

For the sequence UCCUGGAACAGCUUGCAUAGUUAAUAGUAA, the “pre-steady-state target cleavage rate” value was 0.0133 ± 0.0056.

On to UCCUGGAUCAGCUUGCAUAGUAAUUUCAAA, for which the “pre-steady-state target cleavage rate” value stood at 0.042 ± 0.016.

As for UCCUGGAUGUCGAAGCAUAGUAUUUCAGUUA, the “pre-steady-state target cleavage rate” value came to 0.0176 ± 0.0068.

With UCCUGGUACAGCUUGCAUAGUAUUUAUUA, the “pre-steady-state target cleavage rate” value amounted to 0.042 ± 0.016.

Take UCCUGGAUGUCGUUGCAUAGAAUUUAGUUA: the “pre-steady-state target cleavage rate” value amounted to 0.00458 ± 0.0035.

On to UCCUGGAUGUGCUUGCAUUGUAUUUACUUA, for which the “pre-steady-state target cleavage rate” value is 0.0239 ± 0.0082.

As for UCCUGGAUGUCGUUGCAUAGUAUUUAUGUUA, the “pre-steady-state target cleavage rate” value is 0.137 ± 0.04.

As to UCCUGCUACAGCUUGCAAUCUAUUUUCAAA, the “pre-steady-state target cleavage rate” value was determined as 0.00419 ± 0.0036.

As for UCCUGGAUGUCCAUGCAUAGUAUUUAGUAA, the “pre-steady-state target cleavage rate” value was 0.0373 ± 0.011.

As for UCCUGCUACACGAUGCAUAGUAUUUUCAAA, the “pre-steady-state target cleavage rate” value worked out at 0.117 ± 0.034.

Regarding UCCUGGAACAGGAUGCAUAGUAUUUUCAAA, the “pre-steady-state target cleavage rate” value turned out to be 0.0202 ± 0.0076.

UCCUCCUACAGCUUCGAUAGUAUUUAGAAA: the “pre-steady-state target cleavage rate” value was determined as 0.0982 ± 0.019.

Consider UCCUGCUACAGCUUGCAAUCUAUUUACAAA, for which the “pre-steady-state target cleavage rate” value was found to be 0.00954 ± 0.0044.

Staying with this assay, now noted: auxiliary factor: none (no GTSF1).
Regarding UCCUGGAUGUCGAACGUUAGAUUUUAGUUA, the “pre-steady-state target cleavage rate” value was less than 0.0001.

As for UCCUGGAUGUCGAACGUAUCUAUAUUGUUA, the “pre-steady-state target cleavage rate” value was less than 0.0001.

For the sequence UCCUGGAUGUCGAUGCAUAGUUAAUAGUUA, the “pre-steady-state target cleavage rate” value is 0.00272 ± 0.0027.

As for UCCUGGAUGUCGAACGUACGUAUUUAGUUA, the “pre-steady-state target cleavage rate” value is less than 0.0001.
